Test results: ChEMBL document CHEMBL3988442, “University of Dundee, Small-Polar-MMV Screening Library” (2021)

These molecules were tested against AMP-activated protein kinase, AMPK (Homo sapiens) (UniProt P54646+O43741+P54619+Q9UGJ0+Q9Y478+Q13131+Q9UGI9) (assay: AMP-dependent Kinase enzyme assay. An in vitro enzyme assay that detects ADP turnover that is directly proportional to AMPK activity. This uses naive AMPK that is activated during the assay with MK-8722). Conditions: 30 µM.
Assay type: functional
Design: scale not given: direction of the effect not stated beside the values

Row | Compound | Percent Effect
1 | O=C(CCc1nc(-c2ccsc2)no1)NCC1CCN(C2CC2)C1 (centres undefined) | 1.07%
2 | O=S(=O)(Cc1nc(C2CC2)no1)c1cc(F)ccc1F | 8.83%
3 | Cc1cc(C(=O)NC(C)Cc2ccccc2Cl)n(C)n1 (centres undefined) | 7.6%
4 | CCNC(=O)[C@@H]1C[C@H](N)CN1c1cc(C(F)(F)F)nc(N2CCCC2)n1 | 2.77%
5 | CC(O)CN1CCN(Cc2coc(-c3cccc(Cl)c3)n2)CC1 (centres undefined) | -7.56%
6 | CSCC(C)(O)CNS(=O)(=O)c1ccc(F)cc1 (centres undefined) | -4.97%
7 | CCS(=O)(=O)N1CCN(C(C)c2ncc(-c3ccccc3)o2)CC1 (centres undefined) | -3.96%
8 | CCOc1cccc(C(C(=O)O)N(C)Cc2cc(C)no2)c1 (centres undefined) | 7.67%
9 | CCN(CC(=O)NC)C(=O)c1sc(Cc2ccccc2)nc1C | -3.98%
10 | CC1(C)OC(=O)N(CC(=O)N2CCC(c3ccccc3Cl)C2)C1=O (centres undefined) | 8.7%
11 | COc1c(C2CCCN2CC(=O)Nc2nccs2)c(C)nn1C (centres undefined) | 7.38%
12 | COCCCN1CCN(C(=O)C(c2cccc(F)c2)N(C)C)CC1 (centres undefined) | -3.6%
13 | O=C(CC1CCCC1)NCCNCc1cccc2c1OCCO2 | -3.45%
14 | Cc1cc(C(=O)N(C)CCN(C)C(=O)OC(C)(C)C)oc1C | 5.9%
15 | O=C(O)[C@H]1C[C@@H](C(=O)NCc2ccncc2)CN(Cc2ccccc2)C1 | -3%
16 | COc1cccc(CN(C)Cc2[nH]c3ccccc3c2C)c1O | -44.5%
17 | CC(NCc1nnc2n1CCCC2)c1nc(-c2cccs2)no1 (centres undefined) | -0.613%
18 | Cc1c(C(=O)NC2CCCOC2)nnn1-c1ccc(Cl)cc1F (centres undefined) | 0.0565%
19 | Cc1ccc2occ(CN3CCN(c4ncccn4)CC3)c(=O)c2c1 | -1.29%
20 | C=C(C)CN(CC)C(=O)Nc1ccccc1CN(C)C(C)=O | -1.91%

Row | Compound | Percent Effect
21 | O=C(O)c1ccccc1-c1ccc(CN2CC(c3ccncn3)C2)o1 | 11.8%
22 | CCCn1nnnc1COC(=O)C1COc2ccc(Cl)cc2C1 (centres undefined) | 19.7%
23 | Cc1cc(C[S+]([O-])Cc2ccccc2F)no1 (centres undefined) | 13.9%
24 | c1cnn(C2CN(c3nc(-c4ccncc4)nc4c3CCC4)C2)c1 | 1.13%
25 | COc1ccc2c(c1)OCC(Cc1cc(C(=O)N3CCCC3)ccn1)C2 (centres undefined) | 0.531%
26 | Cc1ccccc1S(=O)(=O)N(C)[C@@H]1CC[C@@H](n2ccnc2C)[C@@H]1O | -13.8%
27 | Cn1ncc2c1CCCC2NCc1cccnc1 (centres undefined) | 5.94%
28 | COCCNS(=O)(=O)c1c(C)sc2ccccc12 | -3.2%
29 | Cc1nnc(N2CCc3cncnc3C2)c(C#N)c1C | -187%
30 | Clc1ccccc1CCn1ccnc1-c1cn(C2CCNCC2)nn1 | -7.28%
31 | O=C(CN1CCC(c2nnc(C(F)(F)F)o2)CC1)NCc1ccccc1 | 0.729%
32 | CCC(C(=O)N(Cc1ccccn1)C1CCCCC1)n1cccn1 (centres undefined) | 1.8%
33 | Cc1cc(NCCNc2cccnc2)nc(N)n1 | -11.6%
34 | CC(C)NC(=O)CNC(=O)c1csc(Cc2ccccc2F)n1 | 4.46%
35 | O=C(NC1CCN(C2CC2)CC1)c1cn(-c2ccc(Cl)cc2)nn1 | 0.108%
36 | CC(C)(C)Oc1ccc(NCC(=O)NCc2ccco2)cc1 | 9.8%
37 | Cc1cc(C(=O)NCCN2CCCC(C)C2)nn1C(C)(C)C (centres undefined) | -4.71%
38 | CC1C(=O)NCCN1CCOc1ccc(C#N)cc1 (centres undefined) | 3.66%
39 | Cc1cc(CNCC2(O)CCOCC2)ccc1F | -5.64%
